# Reference: PubChem BioAssay
# Unmarked numbers belong to inactive results. Calls of active or inactive are those of the source.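 How the source made its calls, unless noted: active means compounds that lower survival of DLD-1 colon cancer cells in the luminescence readout, no cutoff given; inactive means the rest.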
# Assay: CellTiter-Glo luminescent readout of SW480 viability loss, NPC library primary (AID 1117343;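 active means compounds that lower viability of the colon cancer cells in the luminescence readout, with no numeric limit stated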)
# Conditions: CellTiter-Glo luminescence; at 20 µM (top of the series)
row,Compound,viability decrease (inhibition)
1,CCC1=C(C)CN(C(=O)NCCc2ccc(S(=O)(=O)NC(=O)NC3CCC(C)CC3)cc2)C1=O (stereo not drawn),17.1%
2,Nc1nc2c(ncn2CCC(CO)CO)c(=O)[nH]1,47.6%
3,Cn1nnc2c(C(N)=O)ncn2c1=O,-3.8%
4,Nc1ccc(O)c(C(=O)O)c1,22.9%
5,CC1CCN(CCCC(=O)c2ccc(F)cc2)CC1,23.2%
6,COC(=O)C1=C(C)NC(C)=C(C(=O)OC(C)C)C1c1cccc2nonc12 (stereo not drawn),20.8%
7,OCCOCCN1CCN(C2=Nc3ccccc3Sc3ccccc32)CC1,14%
8,Nc1nc(N)nc(-c2cc(Cl)ccc2Cl)n1,-12.5%
9,CCc1c2c(nc3ccc(OC(=O)N4CCC(N5CCCCC5)CC4)cc13)-c1cc3c(c(=O)n1C2)COC(=O)[C@]3(O)CC,21.7%
10,COc1ccc(C2CNC(=O)C2)cc1OC1CCCC1 (stereo not drawn),88.4% (active)
11,CN1CCCCC1CCN1c2ccccc2Sc2ccc(S(C)=O)cc21 (stereo not drawn),31.7%
12,O=C(O)/C=C/c1ccc(Cn2ccnc2)cc1,9.3%
13,COc1ccc2nc(S(=O)Cc3ncc(C)c(OC)c3C)[nH]c2c1 (stereo not drawn),-451%
14,CCN1CCCC1CNC(=O)c1cc(S(=O)(=O)CC)c(N)cc1OC (stereo not drawn),1.7%
15,CCOC(=O)OC(C)OC1=C(C(=O)Nc2ccccn2)N(C)S(=O)(=O)c2ccccc21 (stereo not drawn),-18.8%
16,O=C(NCCO[N+](=O)[O-])c1cccnc1,0.2%
17,CC[N+](C)(CC)CCOC(=O)C(O)(c1ccccc1)C1CCCCC1 (stereo not drawn),0.8%
18,CNS(=O)(=O)Cc1ccc2[nH]cc(CCN(C)C)c2c1,66.2% (active)
19,CCc1nn(CCCN2CCN(c3cccc(Cl)c3)CC2)c(=O)n1CCOc1ccccc1,91.5% (active)
20,OCc1cc(C(O)CNCCCCCCOCCCCc2ccccc2)ccc1O (stereo not drawn),46.4%

# Assay: decreased DLD-1 cellular survival, CellTiter-Glo luminescent readout, NPC compound collection, primary HTS (AID 1117346)
# Conditions: DLD-1 viability, CellTiter-Glo luminescence; at 20 µM (top of the series)
row,Compound,viability decrease (inhibition)
1,CCOC(=O)C1=C(C)NC(C)=C(C(=O)OC)C1c1cccc(Cl)c1Cl (stereo not drawn),95.6% (active)
2,O=C(NCCN1CCOCC1)c1ccc(Cl)cc1,-7.9%
3,CCOc1cc(CC(=O)N[C@@H](CC(C)C)c2ccccc2N2CCCCC2)ccc1C(=O)O,33.3%
4,COCCCC/C(=N\OCCN)c1ccc(C(F)(F)F)cc1,23.5%
5,COc1ccccc1N1CCN(CC(O)COc2cccc3ccccc23)CC1 (stereo not drawn),59.3% (active)
6,CC(C)NCC(O)COc1ccc(CCOCC2CC2)cc1 (stereo not drawn),2.1%
7,COc1cc2nc(N3CCN(C(=O)C4CCCO4)CC3)nc(N)c2cc1OC (stereo not drawn),5.5%
8,c1cnc(N2CCN(Cc3ccc4c(c3)OCO4)CC2)nc1,-20%
9,CCOC(=O)c1ncn2c1CN(C)C(=O)c1cc(F)ccc1-2,4%
10,CC(C)NCC(O)COc1ccc(COCCOC(C)C)cc1 (stereo not drawn),-4.5%
11,CN1CCC(=C2c3ccccc3C=Cc3ccccc32)CC1,31.8%
12,Cc1ncc([N+](=O)[O-])n1CC(O)CCl (stereo not drawn),-4.95%
13,CCc1oc2ccccc2c1C(=O)c1cc(Br)c(O)c(Br)c1,101% (active)
14,O=C(CCNNC(=O)c1ccncc1)NCc1ccccc1,31.8%
15,Oc1ccc(C2CNCCc3c2cc(O)c(O)c3Cl)cc1 (stereo not drawn),29.6%
16,O=C1CC2(CCCC2)CC(=O)N1CCCCN1CCN(c2ncccn2)CC1,1.7%
17,Cc1cccc(C)c1OCC(C)N (stereo not drawn),4.3%
18,CN1CCC(=C2c3ccccc3CC(=O)c3sccc32)CC1,-6.6%
19,CCC1=C(C)CN(C(=O)NCCc2ccc(S(=O)(=O)NC(=O)NC3CCC(C)CC3)cc2)C1=O (stereo not drawn),7.8%

row,Compound,viability decrease (inhibition)
1,Nc1nc2c(ncn2CCC(CO)CO)c(=O)[nH]1,-0.57%
2,Cn1nnc2c(C(N)=O)ncn2c1=O,-1.4%
3,Nc1ccc(O)c(C(=O)O)c1,20.4%
4,CC1CCN(CCCC(=O)c2ccc(F)cc2)CC1,37.1%
5,COC(=O)C1=C(C)NC(C)=C(C(=O)OC(C)C)C1c1cccc2nonc12 (stereo not drawn),11.2%
6,OCCOCCN1CCN(C2=Nc3ccccc3Sc3ccccc32)CC1,7.8%
7,Nc1nc(N)nc(-c2cc(Cl)ccc2Cl)n1,-18.2%
8,CCc1c2c(nc3ccc(OC(=O)N4CCC(N5CCCCC5)CC4)cc13)-c1cc3c(c(=O)n1C2)COC(=O)[C@]3(O)CC,8.7%
9,COc1ccc(C2CNC(=O)C2)cc1OC1CCCC1 (stereo not drawn),29.1%
10,CN1CCCCC1CCN1c2ccccc2Sc2ccc(S(C)=O)cc21 (stereo not drawn),9.3%
11,O=C(O)/C=C/c1ccc(Cn2ccnc2)cc1,9%
12,COc1ccc2nc(S(=O)Cc3ncc(C)c(OC)c3C)[nH]c2c1 (stereo not drawn),-12.7%
13,CCN1CCCC1CNC(=O)c1cc(S(=O)(=O)CC)c(N)cc1OC (stereo not drawn),-1.4%
14,CCOC(=O)OC(C)OC1=C(C(=O)Nc2ccccn2)N(C)S(=O)(=O)c2ccccc21 (stereo not drawn),-0.2%
15,O=C(NCCO[N+](=O)[O-])c1cccnc1,-3.2%
16,CC[N+](C)(CC)CCOC(=O)C(O)(c1ccccc1)C1CCCCC1 (stereo not drawn),-8.3%
17,CNS(=O)(=O)Cc1ccc2[nH]cc(CCN(C)C)c2c1,-3.8%
18,CCc1nn(CCCN2CCN(c3cccc(Cl)c3)CC2)c(=O)n1CCOc1ccccc1,81.3% (active)
19,OCc1cc(C(O)CNCCCCCCOCCCCc2ccccc2)ccc1O (stereo not drawn),37.8%
